The campaign covered roughly 13,000 compounds. About 3,200 (25%) showed an effect of 50% or more. The list shows a part of the results. Peptide text beside a SMILES is read from it. * marks the point of attachment. Octanoyl = CCCCCCCC(=O)*

This test relates to P. falciparum stage V gametocytes. Also noted: BacTiter-Glo ATP luminescence viability of purified stage V gametocytes in 384-well plates, per cent inhibition versus DMSO. The following applies: 48 h, 5 µM; inhibitor.
By % Inhibition is commonly meant the change of the read-out against control, counted positive when it falls. Regarding `COc1ccc(Nc2cc(C)nc(NCc3ccc4c(c3)OCO4)n2)cc1` [TCMDC-136332], the “% Inhibition” value is on record as 81.18%.
Take `O=C(NCC1CCC(C(=O)O)CC1)c1ccc(/C=C/C(=O)N2CCc3ccccc3C2c2ccc3c(c2)OCO3)cc1` (stereo not drawn) [TCMDC-138267]: the “% Inhibition” value came out at -9.047%.
On to `Cc1ccc(NC(=O)c2ccc(CN3CCCN(CCC(C)C)CC3)cc2)cc1C` [TCMDC-136443], for which the “% Inhibition” value stood at -19.3%.
As for `CC(C)C[C@H](NC(=O)c1cc2ccccc2s1)C(=O)N[C@H]1CCN(Cc2ccc(OC[C@@H]3CCCN3C)c(Cl)c2)C1` [TCMDC-140292], the “% Inhibition” value is 28.24%.
For the compound `CN(CC(=O)Nc1cc(C(F)(F)F)ccc1-n1cncn1)Cc1ccc2ccccc2c1` [TCMDC-125257], the “% Inhibition” value stood at -1.841%.
As to `CCC[C@@H]([C@@H](CC1CCCCC1)C(=O)N[C@H](C(=O)Nc1nccs1)C(C)(C)SCCNC(=O)OCC)N(O)C=O` [TCMDC-137778], the “% Inhibition” value is 36.34%.
With `COc1ccc2nccc([C@@H](O)CN3CCC(NCc4nc5ccc(F)cc5[nH]4)CC3)c2c1` [TCMDC-140651] the figure was -60.2%; with `CC1(C)N=C(N)N=C(N)N1c1cc(Cl)c(Cl)c(Cl)c1` [TCMDC-137508], -8.001%; with `CN(C)CCN(Cc1ccc(-c2ccc(CNCCc3ccccc3)cc2)nc1)C(=O)CCC1CCCC1` [TCMDC-141402], 63.7%.
`CCCCc1cc(NCC)nc(Nc2cccc(OC)c2)n1` [TCMDC-133993]: the “% Inhibition” value was found to be 0.878%.
To `N#Cc1ccc(CN2CCC(Oc3ccc(NC(=O)c4cccs4)cc3Cl)C2)cc1` (stereo not drawn) [TCMDC-133962] belongs 5.438%.
On to `O=C(Nc1cc(Cl)ccc1O)c1cc(-c2ccccc2O)no1` [TCMDC-125274], for which the “% Inhibition” value turned out to be -14.42%.
For `Cc1c(Cl)cccc1NC(=S)NN=Cc1ccccn1` [TCMDC-125487], the “% Inhibition” value came to 106.6%.
`O=[N+]([O-])c1ccc(C=NNc2nc3ccccc3[nH]2)cc1` [TCMDC-124105]: the “% Inhibition” value came to -75.71%.
As to `CC(=O)Nc1ccc(OCCN(CC(C)C)c2ccc(C(F)(F)F)c(C#N)c2)c(Cl)c1` [TCMDC-132793], the “% Inhibition” value is 18.14%.
On to `Cc1cccc2nc(-c3cccc(-c4cccc(NC(=O)Cc5ccc[n+]([O-])c5)c4)c3)[nH]c12` [TCMDC-136992], for which the “% Inhibition” value is listed as 24.81%.
On to `CC1(C)N=C(N)N=C(N)N1c1ccc(Oc2ccc(Cl)cc2)c(Cl)c1` [TCMDC-123522], for which the “% Inhibition” value was found to be 76.9%.
Consider `O=C(/C=C/c1ccc(Cl)c(Cl)c1)Nc1cccc(CN2CCC(c3c[nH]c4ccccc34)CC2)c1` [TCMDC-139600], for which the “% Inhibition” value is listed as 0.6115%.
As for `O=C(Nc1cccc(-c2ccc(CN3CCC(O)CC3)cc2)c1)c1cccc(Cl)c1` [TCMDC-132645], the “% Inhibition” value is given as -15.01%.
As to `Cc1cc(N(CCCN(C)C)Cc2cc(F)cc(F)c2)nc(Nc2ccc(Cl)cc2)n1` [TCMDC-132203], the “% Inhibition” value is reported as -7.276%.
Consider `Cc1cccc(CNc2nc(C)cc(N[C@@H](Cc3ccccc3)C(=O)NC3CCCC3)n2)c1` [TCMDC-134886], for which the “% Inhibition” value came out at 14.7%.
`O=C(Nc1ccc(Oc2ccccc2)cc1)N1CCC(CN2CCC(c3c[nH]c4ccccc34)CC2)CC1` [TCMDC-140194]: the “% Inhibition” value is 35.38%.
Turning to `CS(=O)(=O)NCCCNCc1ccc(-c2cccc(-c3nc4ccc(F)cc4[nH]3)c2)cc1` [TCMDC-133077], the “% Inhibition” value is 6.508%.
On to `COc1cc2nc(NCCc3ccccc3)nc(NCc3ccc(C#N)cc3)c2cc1OC` [TCMDC-135300], for which the “% Inhibition” value was found to be 97.53%.
With `CS(=O)(=O)N(c1cccc(F)c1)c1cc(C(=O)N[C@@H](Cc2ccccc2)[C@H](O)CNCc2cccc(C(F)(F)F)c2)cc(N2CCCC2=O)c1` [TCMDC-138921], the “% Inhibition” value is -9.659%.
For `O=C(NCCCc1ccccc1)c1csc(C2CCCN(C(=O)c3ccc(O)c(-c4ccccc4)c3)C2)n1` (stereo not drawn) [TCMDC-140153], the “% Inhibition” value was -2.163%.
`CCCCCCCC(=O)N[C@@H](Cc1ccccc1)C(=O)N[C@H](C(=O)O)C(C)C` [TCMDC-139536] (Octanoyl-Phe-Val-OH): the “% Inhibition” value is 1.099%.
Turning to `CN1CCN(c2ccc(Nc3ncc(C#N)c(Nc4ccccc4C(N)=O)n3)cc2)CC1` [TCMDC-134116], the “% Inhibition” value is listed as -62.53%.
As for `NS(=O)(=O)c1cccc(Nc2nccc(-c3cnn4ncccc34)n2)c1` [TCMDC-138919], the “% Inhibition” value was -22.3%.
As to `COc1ccc(OC)c(C=CC(=O)NC2CCC(CN3CCC(c4c[nH]c5ccccc45)CC3)CC2)c1` (stereo not drawn) [TCMDC-139893], the “% Inhibition” value is reported as 103%.
To `Cc1ccc(NC(=O)c2cc(Br)cc(N3CCC(N(C)C)CC3)c2)cc1F` [TCMDC-135144] belongs -10.77%.
Take `CC(c1cccc(S(=O)(=O)NCc2cccc(C(F)(F)F)c2)c1)N1CCC(N2CCCCC2)CC1` (stereo not drawn) [TCMDC-133565]: the “% Inhibition” value worked out at 5.245%.
Take `CC1(C)CN2CCCC2c2cc(NC(=O)/C=C/c3ccccc3Cl)ccc21` (stereo not drawn) [TCMDC-139348]: the “% Inhibition” value came to 26.85%.
With `COc1ccc(N2CCN(CCCCNCc3ccc(NC(=O)c4cc(Cl)cc(Cl)c4)cc3)CC2)c(OC)c1` [TCMDC-138226] the figure was 99.96%.
On to `Fc1ccc2[nH]c(-c3cccc(-c4ccc(CNCc5cnn(-c6ccccc6)n5)cc4)c3)nc2c1.O=C(O)C(F)(F)F` [TCMDC-132973], for which the “% Inhibition” value is -12.58%.
Consider `CCN(CC)CCN(Cc1ccc(-c2ccc(C(F)(F)F)cc2)cc1)C(=O)Cn1c(CCc2cc(F)c(F)cc2F)nc(=O)c2ccccc21` [TCMDC-140949], for which the “% Inhibition” value was 56.5%.

These data come from publication PMC4552634, “A New Set of Chemical Starting Points with Plasmodium falciparum Transmission-Blocking Potential for Antimalarial Drug Discovery” (PLoS ONE, 2015).
